Data from PubChem BioAssay (EPA / NIEHS).
Inconclusive results are not listed. Active and inactive are the calls of the source. How the source made its calls, unless noted: active means hit-call score of the fitted dose curve at least 0.9, where 1 is the maximum; inactive means score below 0.9.

Experiments:
[1] = read-out: Monokine induced gamma interferon (MIG), CXCL9 (gene 4283); assay: BSK_3C_MIG: BioMAP Diversity Plus: 3C Assay for Monokine induced gamma interferon (MIG) Biomarker Activity (AID 2283021); details: primary human endothelial cells (HUVEC); actives raise or lower the signal;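 on AC50: MIG protein level measured by immunoassay in the treated endothelial cultures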
In short: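 ELISA measurement of MIG in human umbilical vein endothelial cells 24 h after treatment. Cytotoxicity tracked by SRB staining in parallel cultures; gain or loss of signal fitted relative to DMSO.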

[2] = target: human Vitamin D Receptor (VDR), VDR (gene 7421) (UniProt P11473); assay: ATG_VDR_TRANS: Attagene TRANS-FACTORIAL HepG2 Assay for human Vitamin D Receptor (VDR) (AID 2283022; active means hit-call score of the fitted dose curve at least 0.9, where 1 is the maximum)
In short: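 Transactivation by an exogenous VDR-Gal4 chimera in transiently transfected HepG2 cells was measured as reporter transcript level 24 hours after chemical treatment. RT-PCR products were analysed by capillary electrophoresis and fitted in the positive direction relative to DMSO.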

[3] = BSK_3C_SRB: Viability Assessment in the BioMAP Diversity Plus: 3C Assay (AID 2283023); details: primary human endothelial cells (HUVEC);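 further: fitted both ways against DMSO so a hit may be signal rise or drop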
In short: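 Cytotoxicity readout in parallel HUVEC 3C cultures: after 24 h compound exposure, cells fixed with 10% TCA, stained with 0.1% SRB and read at 560 nm. Gain or loss relative to DMSO fitted.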

[4] = read-out: Matrix Metallopeptidase 1 (MMP1), MMP1 (gene 4312); assay: BSK_BE3C_MMP1: BioMAP Diversity Plus: BE3C Assay for Matrix Metallopeptidase 1 (MMP1) Biomarker Activity (AID 2283024); details: primary human bronchial epithelial cells; actives raise or lower the signal
In short: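 ELISA measurement of MMP-1 after 24 h compound exposure of primary human bronchial epithelial cells. Changes in either direction fitted relative to DMSO; parallel SRB staining checked overt cytotoxicity.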

[5] = BSK_3C_Vis: BioMAP Diversity Plus: 3C Assay for Morphology Visualization (AID 2283025); details: primary human endothelial cells (HUVEC);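 further: fitted both ways so gain or loss versus DMSO counts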;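 on AC50: light microscopy image of cell morphology used as background control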
In short: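 Light-microscopy visualization of HUVEC cultures at 24 h post-treatment, with DMSO as baseline for bidirectional fitting.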

[6] = read-out: Pselectin, SELP (gene 6403); assay: BSK_4H_Pselectin: BioMAP Diversity Plus: 4H Assay for Pselectin Biomarker Activity (AID 2283026); details: primary human endothelial cells (HUVEC); actives raise or lower the signal
In short: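 ELISA of surface P-selectin on HUVEC, 24 h after dosing, with parallel SRB staining (0.1% after 10% TCA fixation, 560 nm) for overt cytotoxicity. Activity fitted in both directions relative to DMSO.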

[7] = BSK_4H_SRB: Viability Assessment in the BioMAP Diversity Plus: 4H Assay (AID 2283027); details: primary human endothelial cells (HUVEC);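 further: cells exposed to compound for 24 h before staining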;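 on AC50: curves fitted both ways versus DMSO so AC50 may be loss or gain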
In short: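 Cytotoxicity readout: sulforhodamine B (0.1%) staining of total protein after 10% TCA fixation, measured at 560 nm in human umbilical vein endothelium at 24 h. DMSO set the baseline; fitting was bidirectional.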

[8] = read-out: Thrombomodulin, THBD (gene 7056); assay: BSK_3C_Thrombomodulin: BioMAP Diversity Plus: 3C Assay for Thrombomodulin Biomarker Activity (AID 2283029); details: primary human endothelial cells (HUVEC); actives raise or lower the signal
In short: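 ELISA measurement of thrombomodulin on HUVEC surface 24 h after chemical dosing; activity fitted in both directions relative to DMSO vehicle.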

[9] = read-out: Urokinase-type plasminogen activator receptor (uPAR), PLAUR (gene 5329); assay: BSK_4H_uPAR: BioMAP Diversity Plus: 4H Assay for Urokinase-type plasminogen activator receptor (uPAR) Biomarker Activity (AID 2283030); details: primary human endothelial cells (HUVEC); actives raise or lower the signal
In short: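 uPAR level read by ELISA on HUVEC cultures (BioMAP 4H) 24 h post-dosing, analyzed for gain or loss relative to DMSO. Parallel SRB staining assessed overt cytotoxicity.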

[10] = BSK_BE3C_SRB: Viability Assessment in the BioMAP Diversity Plus: BE3C Assay (AID 2283028); details: primary human bronchial epithelial cells;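 on AC50: fitted both ways so AC50 may mark signal gain or loss versus DMSO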
In short: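 Cytotoxicity read-out: SRB (0.1%) staining of TCA-fixed (10%) human lung bronchial epithelial cells, absorbance 560 nm, 24 h post-dosing. Curves fitted both directions relative to DMSO.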

human Vitamin D Receptor (VDR), VDR (gene 7421), sequence (P11473 whole entry, looked up, the tested form may be a part): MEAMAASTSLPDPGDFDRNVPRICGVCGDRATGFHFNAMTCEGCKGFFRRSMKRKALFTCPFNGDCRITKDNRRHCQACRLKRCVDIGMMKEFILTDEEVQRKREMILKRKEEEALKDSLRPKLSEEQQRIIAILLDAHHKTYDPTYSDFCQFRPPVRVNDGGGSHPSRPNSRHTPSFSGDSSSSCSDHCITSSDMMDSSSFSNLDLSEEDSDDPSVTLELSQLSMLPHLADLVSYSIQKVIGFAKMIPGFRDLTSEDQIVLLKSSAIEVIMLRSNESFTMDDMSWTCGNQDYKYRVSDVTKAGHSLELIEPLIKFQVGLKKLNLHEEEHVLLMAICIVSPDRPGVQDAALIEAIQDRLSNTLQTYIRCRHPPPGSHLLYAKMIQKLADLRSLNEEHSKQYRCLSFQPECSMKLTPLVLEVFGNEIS

SMILES	outcome [1]	outcome [2]	AC50 [3]	outcome [4]	AC50 [5]	AC50 [6]	AC50 [7]	outcome [8]	AC50 [9]	AC50 [4]	AC50 [8]	outcome [9]	AC50 [1]	AC50 [10]	outcome [3]	outcome [5]	outcome [6]	outcome [7]	outcome [10]
CCN(Cc1cccnc1)C(=O)c1cccc(Cl)c1[C@]1(C)C(=O)N(Cc2ccc(OC)cc2OC)c2ccc(Cl)cc21	inactive	inactive	6.28 µM (active)	inactive	4.34 µM (active)	4.73 µM (active)	5.38 µM (active)	inactive	5.48 µM (active)	–	–	–	–	–	–	–	–	–	–
Cc1oc2c(NC(=O)c3c(Cl)cccc3Cl)cccc2c1C(C)(C)O	inactive	inactive	25 µM (active)	–	20.7 µM (active)	13.2 µM (active)	15 µM (active)	–	–	14.3 µM (active)	11.8 µM (active)	inactive	–	–	–	–	–	–	–
CC(C)(c1cc(Br)c(O)c(Br)c1)c1cc(Br)c(O)c(Br)c1	–	inactive	29.6 µM (active)	–	37.8 µM (active)	30.2 µM (active)	28.7 µM (active)	–	28.9 µM (active)	9.3 µM (active)	8.15 µM (active)	–	37.1 µM (active)	5.06 µM (active)	–	–	–	–	–
CCCCCCCCCC(=O)O	inactive	inactive	–	inactive	–	–	–	inactive	–	–	–	inactive	–	–	inactive	inactive	inactive	inactive	inactive
c1ccc(C[n+]2cccc3ccccc32)cc1	inactive	inactive	–	inactive	–	–	–	inactive	–	–	–	inactive	–	–	inactive	inactive	inactive	inactive	–
c1ccc2ccccc2c1	inactive	inactive	–	inactive	–	–	–	inactive	–	–	–	inactive	–	–	inactive	inactive	inactive	inactive	inactive
CC(C)(O)c1ccc(CNC(=O)c2cccnc2Oc2ccc3nonc3c2)cc1	inactive	inactive	–	inactive	–	–	–	inactive	–	–	–	inactive	–	–	inactive	inactive	inactive	inactive	inactive
CC(C)(C)c1csc(-c2cc3cc(OCc4ccccc4CC(=O)O)ccc3o2)n1	–	inactive	21.5 µM (active)	–	–	18.7 µM (active)	20 µM (active)	inactive	21 µM (active)	8.45 µM (active)	–	–	32 µM (active)	12.2 µM (active)	–	inactive	–	–	–
Cc1ncc(CO)c(CO)c1O	inactive	inactive	–	inactive	–	–	–	inactive	–	–	–	inactive	–	–	inactive	inactive	inactive	inactive	inactive
